Measured values published in PubChem BioAssay AID720704 (The Scripps Research Institute Molecular Screening Center, 2013).
About 660 (0.18%) of roughly 370,000 compounds were called active. This excerpt belongs to a sample that is enriched for actives. Unmarked numbers belong to inactive results. No stated cut-off is given here; in the data, active means inhibition above about 11%; inactive means the rest.

target: 1-phosphatidylinositol 4,5-bisphosphate phosphodiesterase beta-3 (Homo sapiens) (UniProt Q01970); experiment: phospholipase C beta3 enzyme inhibition – biochemical, fluorescence, primary screen (AID 720704); conditions: Purified PLC-beta3, fluorogenic substrate, at 12.2 µM, active compounds read high;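 further: 0% = median of compound wells on plate and 100% = full blocker control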
Sequence (Q01970 whole entry, looked up): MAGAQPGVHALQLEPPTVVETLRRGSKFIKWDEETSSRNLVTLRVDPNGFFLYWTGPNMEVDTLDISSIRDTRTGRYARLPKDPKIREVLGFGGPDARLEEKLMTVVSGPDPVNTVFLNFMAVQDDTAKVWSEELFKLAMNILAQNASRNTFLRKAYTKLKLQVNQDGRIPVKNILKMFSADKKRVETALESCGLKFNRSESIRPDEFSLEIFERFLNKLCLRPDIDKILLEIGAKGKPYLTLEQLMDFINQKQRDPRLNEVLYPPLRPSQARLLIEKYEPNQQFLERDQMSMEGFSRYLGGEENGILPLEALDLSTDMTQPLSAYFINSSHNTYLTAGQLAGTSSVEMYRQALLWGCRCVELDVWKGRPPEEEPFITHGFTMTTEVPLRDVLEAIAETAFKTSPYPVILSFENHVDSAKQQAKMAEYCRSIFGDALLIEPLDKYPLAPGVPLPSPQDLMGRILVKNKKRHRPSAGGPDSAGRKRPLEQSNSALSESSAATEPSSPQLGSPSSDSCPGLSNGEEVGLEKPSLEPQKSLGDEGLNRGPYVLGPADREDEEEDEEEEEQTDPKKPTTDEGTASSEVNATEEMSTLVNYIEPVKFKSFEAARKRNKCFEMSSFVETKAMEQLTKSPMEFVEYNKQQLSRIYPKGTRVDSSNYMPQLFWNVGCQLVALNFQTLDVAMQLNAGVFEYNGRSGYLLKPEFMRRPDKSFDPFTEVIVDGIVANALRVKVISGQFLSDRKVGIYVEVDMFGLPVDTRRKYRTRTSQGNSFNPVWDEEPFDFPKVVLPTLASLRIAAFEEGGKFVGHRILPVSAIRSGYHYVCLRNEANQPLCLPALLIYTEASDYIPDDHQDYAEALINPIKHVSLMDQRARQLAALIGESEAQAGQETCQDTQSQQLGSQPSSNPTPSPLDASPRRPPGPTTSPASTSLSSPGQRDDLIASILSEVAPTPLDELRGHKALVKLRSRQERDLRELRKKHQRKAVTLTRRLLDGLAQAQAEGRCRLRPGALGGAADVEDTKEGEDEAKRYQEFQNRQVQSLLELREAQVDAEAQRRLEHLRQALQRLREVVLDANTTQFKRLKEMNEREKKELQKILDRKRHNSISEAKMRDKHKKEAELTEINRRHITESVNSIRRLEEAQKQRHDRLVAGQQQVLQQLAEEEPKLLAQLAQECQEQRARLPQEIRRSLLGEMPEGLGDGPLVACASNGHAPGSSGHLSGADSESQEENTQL

| SMILES | inhibition |
| --- | --- |
| CC(C)CCN(C(=O)c1csnn1)C(C(=O)NC1CCCC1)c1ccccc1 (stereo unspecified) | -3.64% |
| CCc1cc(C(=O)c2ccc(OC)cc2)c(NC(=O)CN2CCN(C)CC2)s1 | -17.3% |
| O=C(O)CCCCOn1ccnc1 | 1.89% |
| CCN1C(=O)CS/C1=N\c1nccs1 | 0.11% |
| COc1ccc(S(=O)(=O)N2CCC(C(=O)OCC(=O)c3ccccc3)CC2)cc1[N+](=O)[O-] | 10.8% (active) |
| Cc1c(C)c2ccc(OCC(=O)N3CCN(c4cccc(Cl)c4)CC3)cc2oc1=O | -8.02% |
| CCC1CCCCN1C(=O)CSc1nc(C)cc(C)n1 (stereo unspecified) | 19.7% (active) |
| COc1ccc([N+](=O)[O-])cc1N(CC(O)Cn1nnc2ccccc21)S(=O)(=O)c1ccc(C)cc1 (stereo unspecified) | 11.5% (active) |
| CSCCC(NC(=O)c1cc([N+](=O)[O-])cc([N+](=O)[O-])c1)c1nc2ccccc2[nH]1 (stereo unspecified) | -1.97% |
| Oc1c(CN2CCCC2)cc(COCc2ccccc2)c2cccnc12 | 16.5% (active) |
| CCOC(=O)/C=C/CN(C(=O)OC(C)(C)C)S(=O)(=O)N1CC=CC1 | 5.79% |
| O=C(CSc1ncn[nH]1)Nc1nc2c(F)c(F)c(F)cc2s1 | -3.83% |
| CC(=O)NC(Cc1ccc(F)c(F)c1)C(=O)NC1CCN(C(=O)c2ccc(C)cc2)CC1 (stereo unspecified) | -5.45% |
| CCO[C@@H]1OC(C(=O)NC2CC2)=C[C@H](C)[C@H]1CCCO | 1.08% |
| Cc1c(C(=O)N2CC(C)OC(C)C2)sc2nc(-c3ccccc3)cn12 (stereo unspecified) | -2.9% |
| O=C(C(=O)N1CCN(c2ccccc2)CC1)c1ccc2c(c1)OCO2 | -0.14% |
| CCc1c(Nc2ccccc2C)nc(N)[nH]c1=O | 14.8% (active) |
| CN1C(CC(=O)Nc2ccc(Br)cc2)c2ccccc2CC1(C)C (stereo unspecified) | -1.47% |
| O=C1NC(=O)C(CCc2ccccc2)(c2ccccc2)N1 (stereo unspecified) | 2.82% |
| O=C(c1cc2sccc2n1Cc1ccc(F)cc1)N1CCc2ccccc21 | -17.1% |
| O=S(=O)(c1ccc(F)cc1)N1CCN=C1SCc1cccc(F)c1 | -7.5% |
| Cc1nnc(SC(C)C(=O)Nc2ccc(S(=O)(=O)NC3CCCCC3)cc2)s1 (stereo unspecified) | 4.91% |
| O=C1CCN(Cc2ccccc2)CCN1[C@H](CSc1ccccc1)c1ccccc1 | -6.78% |

| SMILES | inhibition |
| --- | --- |
| CCOC(=O)c1cnc(SCc2nc(N)nc(Nc3ccc(OC)cc3)n2)nc1N | 0.61% |
| O=[N+]([O-])c1cc([N+](=O)[O-])c2cccnc2c1O | -4.85% |
| O=S(=O)(O)c1cc2onnc2c2ccccc12 | -11.7% |
| CC(=O)O[C@]1(C(C)=O)CC[C@H]2[C@@H]3C=C(C)C4=CC(=O)CC[C@]4(C)[C@H]3CC[C@@]21C | -0.43% |
| CCCC/S(C)=N/S(=O)(=O)c1ccc(C)cc1 (stereo unspecified) | 3.14% |
| O=C(c1ccc2c(c1)OCO2)N1CCNc2ccccc2C1 | 12.9% (active) |
| COc1ccccc1/C=N\Nc1cc(C)nc(-n2nc(C)cc2C)n1 | 11.2% (active) |
| CCOC(=O)c1cccc(NC(=O)CCc2nnc3ccc(N4CCOCC4)nn23)c1 | -10.3% |
| CCOc1ccccc1C1CC(c2cccc(NS(C)(=O)=O)c2)=NN1C(=O)c1ccccc1 (stereo unspecified) | 13.2% (active) |
| Cc1ccc(C)c(N(CC(=O)NCc2ccco2)C(=O)CCC(=O)Nc2ccccn2)c1 | -1.21% |
| COC(=O)c1cc(NC(=O)c2nn(C)c(=O)c3ccccc23)cc(C(=O)OC)c1 | 0.09% |
| CC(=O)C1=C(O)C(=O)N(c2ccc(Br)cc2)C1c1ccc([N+](=O)[O-])cc1 (stereo unspecified) | -6.85% |
| Cc1nc2ccccc2nc1CC(O)(c1ccccc1)c1ccccc1 | 11.5% (active) |
| O=C(c1ccccc1Cl)N(Cc1ccccc1F)N1C(=O)CCCC1=O | -3.35% |
| CCC[C@H]1CCCC/C=C\CCCC(=O)OCCN1C(=O)OC(C)(C)C | 13.5% (active) |
| Cc1nnc(SCc2ccc(C(=O)c3ccc(Cl)cc3)o2)n1-c1ccccc1 | 0.27% |
| O=C(COC(=O)c1ncc(Cl)c(Cl)c1Cl)NNC(=O)c1ccccc1 | -12.2% |
| O=C(CNC(=O)c1ccccc1)OC(C(=O)Nc1cc([N+](=O)[O-])ccc1F)c1ccccc1 (stereo unspecified) | -0.41% |
| Cc1cccc(C(=O)Nc2ccccc2C(=O)NCc2cccnc2)c1 | 2.86% |
| CCOC(=O)C1=CCC2C(=O)N(Cc3ccccc3)C(=O)C12 (stereo unspecified) | 0.58% |
| Cc1ccc2nc(-c3ccc(SCC(=O)Nc4cc(C)on4)nc3)[nH]c2c1 | -55.5% |
| COc1ccc(NC(=O)CCC(=O)N2CCN(S(=O)(=O)c3ccc(C)cc3)CC2)c(OC)c1 | -5.05% |
| Cc1cc(C(=O)OC(C)C(=O)Nc2cccc(S(=O)(=O)N3CCOCC3)c2)c(C)o1 (stereo unspecified) | 2.02% |
